Data taken from PubChem BioAssay (NCATS).
Results filed as inconclusive are left out. A number with no mark means an inactive call. Calls follow the shape of the dose curve; as a rule, active = well fitted cell-killing curve with a large enough effect; inconclusive = small, poorly fitted or top-dose-only effect, or effect the other way; inactive = no such curve, though single readings can be large or run the other way.

Assay: qHTS assay to identify small molecule inhibitors of chordoma cells - UCH-1 (AID 1259355); also: nearly all actives have a fitted effect of over 55% in size
Conditions: UCH-1 chordoma viability, CellTiter-Glo, 48 h, combination, with auranofin plus four topoisomerase inhibitors; series mostly up to 46.1 µM; activity, negative = inhibition: at the top concentration
Summary of the method: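 Screening used approved and investigational drugs in 15-point titration against 800 seeded cells per well. A fixed combination of auranofin with camptothecin, doxorubicin, rubitecan and topotecan followed compound addition, and growth was scored by CellTiter-Glo after 48hr.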
% is scaled to controls: 0 for no effect and ±100 for the full control effect.

SMILES	activity, negative = inhibition
CCN(CC)C(=O)N1CCN(C)CC1	-2.94% [at 20.6 µM]
CC(CCc1ccccc1)NCC(O)c1ccc(O)c(C(N)=O)c1 (centres undefined)	-1.42%
N[C@@H](Cc1cnc[nH]1)C(=O)O	-12.2%
CCCCCCCCCCOCC(O)CN (centres undefined)	-16.1%
O=C(COc1ccc(Cl)cc1)N1CCN(Cc2ccc3c(c2)OCO3)CC1	-4.03%
CC(=O)OCC(=O)NCCCOc1cccc(CN2CCCCC2)c1	-2.36%
Cc1ccc(O)c2ncccc12	-8.58%
N[C@H](CO)C(=O)O	-0.298%
CCCn1c(=O)[nH]c(=O)c2[nH]cnc21	-8.96%
C[N+]1(CCCCC[N+]2(C)CCCC2)CCCC1	-1.71%
CCCCc1nc(Cl)c(CO)n1Cc1ccc(-c2ccccc2-c2nn[nH]n2)cc1	-27.9%
C=C1C(=C/C=C2\CCC[C@]3(C)[C@@H]([C@H](C)/C=C/[C@@H](O)C4CC4)CC[C@@H]23)C[C@@H](O)C[C@@H]1O	-6.12%
C[C@@H]1C(=O)NC2=Nc3cccc(Cl)c3CN21	-27.5%
CC(C)COC(=O)OCN1C(=O)CN(CCN2CC(=O)N(COC(=O)OCC(C)C)C(=O)C2)CC1=O	-12.1%
Clc1ccc2c(c1)CCc1cccnc1C2=C1CCNCC1	-25%
CC(C)C[C@H]1C(=O)N2CCC[C@H]2[C@]2(O)O[C@](NC(=O)[C@@H]3C=C4c5cccc6[nH]c(Br)c(c56)C[C@H]4N(C)C3)(C(C)C)C(=O)N12	-36.6%
C[C@@H]1CN(CCCn2c3ccccc3c3ccccc32)C[C@H](C)N1	-23.7%
CCCOC(C(=O)OC1CCN(C)CC1)(c1ccccc1)c1ccccc1	-9.98%
C1CCc2nnnn2CC1	-13.1%
